Assay results: PubChem BioAssay AID624345 (National Center for Advancing Translational Sciences (NCATS), 2012)
Active and inactive are the calls of the source.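 Rule for the calls: active = IC50 of 75 µM or lower for blocking USP2 cleavage of diubiquitin, judged on gels; inconclusive = IC50 above 75 µM but below 100 µM; inactive = IC50 of 100 µM or more.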

The compounds below were run against Ubiquitin carboxyl-terminal hydrolase 2 (Homo sapiens) (UniProt O75604) (assay: Inhibitors of USP1/UAF1: Hit Validation in USP2 Diubiquiting Gel Assay). Conditions: USP2 K63-diubiquitin cleavage, SDS-PAGE gel densitometry.
Excerpt: Deubiquitinating enzymes (DUBs) are a class of enzymes that can cleave isopeptide bond formed between the C-terminal carboxylate of ubiquitin and a lysine side-chain amino group on the target protein. Among them, ubiquitin specific proteases (USPs) constitute the largest DUB family. Human USPs are emerging as promising targets for pharmacological intervention because of their connection to a number of human diseases, including prostate, colon and breast cancer (1, 2), pediatric acute lymphoblastic leukemia (3), and familial cylindromatosis (4). The advantage of inhibiting USPs lies in the potential specificity of therapeutic intervention that can lead to better efficacy and reduce nonspecific side effects. In a collaboration between the University of Delaware and the NIH Chemical Genomics Center, a high-throughput screen assay was developed to screen for USP1/UAF1 inhibitors. This miniaturized assay has a fluorescent read-out and is used to screen the NIH Molecular Libraries Small Molecule Repository (MLSMR) in order to identify a small molecule that inhibits USP1. Follow-up assays have also been developed to further test the hits from the primary screen. This assay validates the hits identified from the primary screen using a USP2 diubiquiting gel assay. NIH Chemical Genomics Center [NCGC] NIH Molecular Libraries Probe Centers Network [MLPCN] MLPCN Grant: DA030552 Assay Submitter (PI): Zhihao Zhuang, University of Delaware 1. Priolo, C., et al. (2006) The isopeptidase USP2a protects human prostate cancer from apoptosis. Cancer Res 66, 8625-8632 2. Popov, N., et al. (2007) The ubiquitin-specific protease USP28 is required for MYC stability. Nat Cell Biol 9, 765-774 3. […]
The inhibition assay contains 20 nM USP2, 2 microM K63 linked diubiquitin, and inhibitors at varied concentrations (0.08 microM - 114 microM). […] The intensity of the individual diubiquitin and monoubiquitin band was quantified using Quantity One 4.3.1 (Biorad, Hercules, CA). The percentage of the conversion was determined and used to calculate the reaction rate. […]

Ubiquitin carboxyl-terminal hydrolase 2 (Homo sapiens), sequence (O75604 whole entry, looked up): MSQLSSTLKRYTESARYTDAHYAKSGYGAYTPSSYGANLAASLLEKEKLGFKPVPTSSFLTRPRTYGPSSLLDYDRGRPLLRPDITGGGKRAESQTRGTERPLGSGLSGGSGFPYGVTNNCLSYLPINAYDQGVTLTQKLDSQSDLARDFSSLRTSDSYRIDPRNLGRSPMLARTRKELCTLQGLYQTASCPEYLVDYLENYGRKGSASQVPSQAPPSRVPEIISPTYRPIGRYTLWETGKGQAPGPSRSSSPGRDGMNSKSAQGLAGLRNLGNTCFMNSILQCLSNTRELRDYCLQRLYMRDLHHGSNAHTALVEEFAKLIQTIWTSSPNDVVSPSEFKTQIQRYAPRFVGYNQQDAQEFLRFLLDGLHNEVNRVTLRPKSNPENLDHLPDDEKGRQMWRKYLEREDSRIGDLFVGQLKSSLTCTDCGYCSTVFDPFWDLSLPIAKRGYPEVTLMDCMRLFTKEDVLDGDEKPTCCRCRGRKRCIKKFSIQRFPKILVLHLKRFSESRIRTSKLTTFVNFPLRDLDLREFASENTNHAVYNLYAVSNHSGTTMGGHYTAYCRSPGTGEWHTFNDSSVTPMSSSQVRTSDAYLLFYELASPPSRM

outcome, inactive:
Cc1ccccc1-c1nc(NCc2cccs2)c2ccccc2n1, Cc1cccc(CNc2ccnc(-c3ccccc3C(F)(F)F)n2)c1, FC(F)(F)c1ccccc1-c1nc(NCc2cccs2)c2ccccc2n1
